For part of these data: Entries with a potency or affinity are not part of this list.
How the values were obtained:
Staphylococcus aureus = assay: Antibacterial activity against Staphylococcus aureus MRSA ATCC 43300 (CO-ADD:GP_020); MIC in CAMBH media using NBS plates, by Resazurin F(560/590); assay type: functional; settings: Concentration 20 uM, ASSAY_TEST Inhibition of Bacterial Growth, detection method Resazurin, Fluorescence (ex560/em590), MEDIA CAMHB, plate type 384well, CORNING #3640, time 18 hr
Acinetobacter baumannii = assay: Antibacterial activity against Acinetobacter baumannii ATCC 19606 (CO-ADD:GN_034); MIC in CAMBH media using NBS plates, by Resazurin F(560/590); assay type: functional; settings: Concentration 20 uM, ASSAY_TEST Inhibition of Bacterial Growth, detection method Resazurin, Fluorescence (ex560/em590), MEDIA CAMHB, plate type 384well, CORNING #3640, time 18 hr
Escherichia coli = assay: Antibacterial activity against Escherichia coli ATCC 25922 (CO-ADD:GN_001); MIC in CAMBH media using NBS plates, by Resazurin F(560/590); assay type: functional; settings: Concentration 20 uM, ASSAY_TEST Inhibition of Bacterial Growth, detection method Resazurin, Fluorescence (ex560/em590), MEDIA CAMHB, plate type 384well, CORNING #3640, time 18 hr
Klebsiella pneumoniae = settings: Concentration 20 uM; ASSAY_TEST Inhibition of Bacterial Growth; detection method Absorption (OD600); MEDIA CAMHB; plate type 384well; NBS; CORNING #3640; time 18 hr
Candida albicans = settings: 20 µM
Cryptococcus neoformans = settings: Concentration 20 uM; ASSAY_TEST Inhibition of Fungal Growth; detection method Resazurin; Absorption (OD600-OD570); plate type 384well; NBS; CORNING #3640

SMILES	Inhibition (Staphylococcus aureus) [%]	Inhibition (Acinetobacter baumannii) [%]	Inhibition (Escherichia coli) [%]	Inhibition (Klebsiella pneumoniae) [%]	Inhibition (Candida albicans) [%]	Inhibition (Cryptococcus neoformans) [%]
S=C1N(c2ccccc2)CN(C2CCCCC2)CN1c1ccccc1	0.84	12.71	-2.84	1.62	3.07	-5.37
Cc1c(Cc2ccccc2)[n+]([O-])c2ccccc2[n+]1[O-]	19.3	-9.71	20.29	-6.69	-1.35	-12.82
N#CCS(=O)(=O)c1cccc[n+]1[O-]	7.02	-20.49	18.56	15.26	4.91	-4.09
Cn1c(=O)c2nc(SCc3ccccn3)[nH]c2n(C)c1=S	8.4	9.84	-0.48	14.94	0.94	-2.39
Cc1ccc2nc(Cl)cc(=O)n2c1	3.79	-0.85	-11.05	5.29	1.34	9.92
Clc1cc2c(c(CSc3nc4ccccc4n4cccc34)c1)OCOC2	18.29	11.44	-3.64	3.77	0.34	2.56
COc1ccc(Br)c2c1C(=O)CC2	10.21	-14.67	12.53	-2.44	20.7	-15.03
O=C(O)c1cc2ccccc2cc1Nc1ccccc1	0.16	5.64	-16.93	8.83	12.2	17.2
CSc1nc(C)cc(S)n1	0.72	-7.16	3.46	5.27	18.9	-4.48
Cc1ccc(C)c(-n2c(-c3ccc(Br)cc3)cs/c2=N\C(=O)c2ccccc2F)c1	15.56	-6.11	6.4	8.65	4.24	-4.37
O=C(c1ccc(O)cc1)c1ccc(C(=O)c2ccc(O)cc2)cc1	20.54	4.24	2.65	14.45	3.86	-7.33
COc1ccc(/N=N/c2c(N)n[nH]c2N)cc1	9.98	-10.61	6.79	12.54	3.82	-6.57
Cl.O=C(O)c1ccc(NCc2nc3ccccc3[nH]2)cc1	0.21	-0.88	-3.07	12.5	1.6	-6.81
S=C(Nc1ccccc1)Nc1nccs1	-6.83	13.46	-3.08	13.95	19.1	1.13
CN(C)CC1C2CCC(C2)C1O (stereo not given)	7.18	-12.67	8.84	23.62	0.82	-7.67
COc1c(O)ccc2c1CN1CCc3cc4c(cc3C1C2)OCO4 (stereo not given)	12.64	10.47	3.09	10.21	-2.64	-12.68
Cc1ccc(Cl)cc1NC(=O)c1cc2ccccc2cc1O	5.29	-8.92	15.86	12.1	4.11	-7.39
Clc1cc2c(nn1)Nc1ccccc1S2	-2.08	9.37	10.31	10.14	0.32	-16.64
COc1cc(-c2ccc(NC(=O)NC3CC3)c(OC)c2)ccc1NC(=O)NC1CC1	15.12	-9.96	13.19	5.08	3.52	-5.24
O=C(Oc1cccnc1O)c1cccc(Cl)c1	-7.64	10.47	6.47	11.85	13.4	-17.52
CN(C(=O)c1ccncc1)c1ccccc1	38.14	13.73	16.42	7.45	4.18	6.4
COc1ccc(Cc2nnc(SC)n2-c2ccc(F)cc2)cc1OC	7.78	-2.89	10.28	14.43	2.19	-3.12
ClC(Cl)(Cl)C1=Nc2c(nnn2Cc2ccccc2)CN1	1.51	7.83	14.39	3.07	-3.28	-12.54
N#Cc1nnn(-c2ccc(Cl)cc2)c1N	17.83	3.74	11.71	-5.78	0.88	-4.67
O=C(Nc1ccc(NC(=O)c2ccncc2)cc1)c1ccncc1	23.04	-1.2	8.24	15.75	1.6	-0.9

SMILES	Inhibition (Staphylococcus aureus) [%]	Inhibition (Acinetobacter baumannii) [%]	Inhibition (Escherichia coli) [%]	Inhibition (Klebsiella pneumoniae) [%]	Inhibition (Candida albicans) [%]	Inhibition (Cryptococcus neoformans) [%]
CC1CO/C(=C2\C(=O)OCC2C)C1 (stereo not given)	4.79	-14.17	10.92	2.95	41.2	-12.83
CSC(=O)NC(=O)NC(=O)c1ccc([N+](=O)[O-])cc1	9.19	0.18	3.52	12.66	-0.48	44.26
Nc1ccc(Oc2ccc(N)c([N+](=O)[O-])c2)cc1[N+](=O)[O-]	19.29	-5.09	4.4	9.85	10.1	-3.81
CCC1=C(c2ccc(OC)cc2)CCC(C(=O)O)C1C (stereo not given)	20.78	6.76	-4.91	12.8	12.4	-6.31
CC1CN(CCN2CC(C)N(C=O)CC2C)C(C)CN1C=O (stereo not given)	-7.66	-6.52	-13.71	5.89	1.99	25.73
O=C(CN1CCCC1)Nc1nc(-c2ccc(Cl)cc2)cs1	-2.74	10.5	-10.54	13.35	4.21	-1.35
Cc1ccc([N+](=O)[O-])cc1NC(=O)Nc1ccc(S(N)(=O)=O)cc1	2.59	7.91	0	0.38	-0.57	-7.76
NS(=O)(=O)c1ccc(NC2(C(=O)O)CCCC2)cc1	11.74	13.36	-10.3	11.38	4.41	18.42
CN(CC(=O)O)Cc1oc(CO)cc(=O)c1O	10.58	-10.6	6.09	19.22	0.31	-9.52
NC(=O)c1cc2c3ccccc3ccn2c1-c1ccccc1	8.37	-5.02	3.37	9.25	6.45	-9.75
CN(C)/C=N/c1ccc(Cl)c(Cl)c1	2.81	14.75	-10.37	19.84	8.37	-5.94
Cc1cc(C)c(C#N)c(Sc2nc(C)c([N+](=O)[O-])c(C)c2C#N)n1	33.8	4.2	1.58	21.76	8.27	2.92
CC(=O)NC1=C/C(=C\[N+](=O)[O-])C=C1O	-1.13	0.39	10.35	11.59	0.53	-2.2
COc1ccccc1NC(=O)c1cc2ccccc2cc1O	12.35	5.68	6.98	12.44	-0.94	-6.93
CC(C)=C(c1ccc(Cl)cc1)c1c(N)ncnc1N	3.52	-10.84	10.95	14.5	-0.84	-5.15
Oc1ccc2c(ccc3[nH]cnc32)c1	7.97	-12.34	17.76	18.56	-0.43	-9.86
Cc1ccc(CC#N)c(-c2c(CC#N)ccc(C)c2C)c1C	10.31	-9.1	13.28	6.29	3.94	-13.71
N#Cc1n[nH]c2nc[nH]c(=O)c12	10.72	-7.81	9.33	13.07	0.58	-10.99
COCC(=O)Oc1cc(-c2ccc(C)cc2C)c(OC(=O)COC)c(-c2ccc(C)cc2C)c1	8.14	-8.27	6.56	4.04	7.18	-1.11
COc1ccc(NC2=NC(C)(CO)CS2)cc1 (stereo not given)	33.41	-4.98	1.2	15.06	1.85	5.77
O=C(O)/C=C/C(=O)Nc1cccc2cccnc12	36.64	-0.12	28.31	7.62	8.39	9.5
O=C1CCC(c2ccccc2)(c2ccccc2)CC1	-6.5	-6.38	1.3	-0.79	-1.35	-9.68
COc1cccc(OCC(O)CN2CCN(c3ccccc3)CC2)c1 (stereo not given)	10.13	-11.48	-4.05	23.2	-2.19	-13.63
CCOC(=O)c1csc(-c2ccc(COC(=O)c3ccccc3)o2)n1	13.59	3.92	-0.69	10.14	4.97	-13.35
O=C1c2cc([N+](=O)[O-])ccc2-c2cc(Br)c(NC(=NO)C(F)(F)F)cc21	19.28	-25.99	18.87	6.86	-4.85	-6.6
